Test results reported in PubChem BioAssay AID720712 (NMMLSC, 2013).
Activity calls are given as the source filed them.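 How the source made its calls: active means EC50 at most 10 µM with response changing by at least 30 points across doses, from an acceptable curve fit; inactive means the rest.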

Biological target: Cell division control protein 42 homolog (Homo sapiens) (UniProt P60953)
Experiment: Cdc42 wildtype GTP-binding inhibitors, late-stage follow-up, mechanism study for Ras-family GTPase inhibitor project, biochemical, compound preincubation comparison, flow cytometry beads, Bodipy-FL-GTP (AID 720712)
Details: GST-Cdc42 beads, EDTA, protocol A; series mostly up to 100 µM

Cell division control protein 42 homolog (Homo sapiens), sequence (P60953 whole entry, looked up): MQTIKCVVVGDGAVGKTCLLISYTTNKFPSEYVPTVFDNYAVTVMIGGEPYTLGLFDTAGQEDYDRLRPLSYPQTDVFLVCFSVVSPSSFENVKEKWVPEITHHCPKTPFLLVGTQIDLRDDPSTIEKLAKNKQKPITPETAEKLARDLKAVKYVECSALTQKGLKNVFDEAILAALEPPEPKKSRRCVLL

Structure (SMILES)	outcome
CC1(C)Cc2c(sc(NC(=S)NC(=O)c3ccc(N=[N+]=[N-])cc3)c2C(=O)O)CO1	inactive
CC1(C)Cc2c(sc(NC(=S)NC(=O)c3cccc(N=[N+]=[N-])c3)c2C(=O)O)CO1	inactive
